# Measured values as given in PMC5540273 (PLoS ONE, 2017).
# Legend:
# Conditions in all cases: concentration: 1 μM, replicates: in singlicate; n = 1
# PDPK1 = system: PDPK1
# PFTAIRE2 = system: PFTAIRE2
# PFTK1 = system: T1, PFTK1
# T1 construct: gene CDK14
# PHKG1 = system: PHKG1
# PHKG2 = system: PHKG2
# PIK3C2B = system: PIK3C2B
# PIK3C2G = system: PIK3C2G
# PIK3CA = system: PIK3CA
# PIK3CB = system: PIK3CB
# PIK3CD = system: PIK3CD
# PIK3CG = system: PIK3CG
# PIK4CB = system: T2, PIK4CB
# T2 construct: gene PI4KB
# PIKFYVE = system: PIKFYVE
# PIM1 = system: PIM1
# PIM2 = system: PIM2
# PIM3 = system: PIM3
# PIP5K1A = system: PIP5K1A
# PIP5K1C = system: PIP5K1C
# PIP5K2B = system: PIP5K2B
# PIP5K2C = system: T3, PIP5K2C
# T3 construct: gene PIP4K2C
# 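Further: KINOMEscan kinase panel screen.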
Structure (SMILES),%Inh (PDPK1),%Inh (PFTAIRE2),%Inh (PFTK1),%Inh (PHKG1),%Inh (PHKG2),%Inh (PIK3C2B),%Inh (PIK3C2G),%Inh (PIK3CA),%Inh (PIK3CB),%Inh (PIK3CD),%Inh (PIK3CG),%Inh (PIK4CB),%Inh (PIKFYVE),%Inh (PIM1),%Inh (PIM2),%Inh (PIM3),%Inh (PIP5K1A),%Inh (PIP5K1C),%Inh (PIP5K2B),%Inh (PIP5K2C)
CCC(=O)c1c(-c2ccccc2)c2cc(Cl)ccc2c(=O)n1Cc1cc(S(C)(=O)=O)n(CCC(C)(C)O)n1,0%,0%,12%,18%,0%,41%,52%,32%,26%,36%,17%,0%,0%,15%,2%,16%,0%,0%,20%,0%
COc1cc2ncn(-c3cc(OCc4ccncc4Br)c(C(N)=O)s3)c2cc1OC [GW854278],0%,0%,0%,8%,1%,54%,12%,0%,0%,5%,55%,23%,17%,0%,0%,2%,0%,86%,41%,81%
Cc1ccc(-c2ccc3c(ccc4sc5c(c43)NC[C@@H](C)N=C5N(C)C)n2)cn1,0%,0%,0%,0%,0%,0%,0%,0%,55%,15%,0%,0%,42%,0%,0%,0%,0%,0%,0%,0%
CCCC(=O)Nc1n[nH]c2ncc(-c3cccc4ccccc34)cc12 [SB-642057],0%,23%,39%,0%,2%,7%,0%,13%,0%,0%,10%,39%,0%,10%,0%,2%,0%,34%,0%,13%
COc1cc2ncn(-c3cc(OCc4ccncc4)c(C(N)=O)s3)c2cc1OC [GSK336313],0%,27%,16%,0%,0%,0%,0%,1%,0%,0%,12%,0%,0%,0%,0%,0%,0%,30%,22%,0%
Cl.c1ccc(Cn2cnc3cc(Nc4ncnc5ccccc45)ccc32)cc1 [GW272142],0%,16%,23%,0%,1%,3%,0%,1%,71%,0%,0%,0%,6%,0%,0%,0%,0%,38%,0%,17%
COc1ccc(-n2cnc3c(N)ncnc32)cc1 [SKF-97236],12%,20%,17%,0%,0%,0%,27%,2%,9%,0%,51%,23%,0%,19%,0%,0%,0%,33%,6%,6%
FC(F)(F)c1ccc(-c2ncn(CCCN3CCOCC3)c2-c2ccncc2)cc1 [SB-217780],0%,40%,0%,1%,4%,0%,0%,0%,4%,0%,34%,0%,0%,15%,0%,13%,0%,36%,0%,27%
Cc1cc(Nc2nc(-c3cccc(C)n3)nc3ccccc23)ccn1 [GW872411],0%,0%,10%,0%,0%,0%,0%,0%,0%,0%,0%,0%,53%,0%,0%,0%,2%,0%,0%,0%
O=C(Nc1n[nH]c2nc(-c3ccccc3)c(Br)cc12)C1CC1 [SB-708998],20%,1%,7%,0%,0%,0%,9%,0%,0%,3%,0%,0%,0%,4%,0%,0%,0%,14%,33%,0%
